Results reported in PubChem BioAssay (NCATS).
Records with an inconclusive call do not appear. A call without a number means that no potency is given here. A number with no mark means an inactive call. Calls of active or inactive are those of the source. Calls follow the shape of the dose curve; as a rule, active = well fitted inhibition curve with a large enough effect; inconclusive = small, poorly fitted or top-dose-only effect; inactive = flat fitted curve, though single readings scatter. Where a SMILES comes first, the peptide text is derived from it. [ ]: non-standard residue; d: D form.

Target: Calcium and integrin-binding protein 1 (Homo sapiens) (UniProt Q99828)
Assay: Primary qHTS for Identification of Calcium Integrin Binding Protein 1 (CIB1) Competitor (AID 1508620); also: top concentration of the series differs between compounds
Conditions: CIB1-GST / FITC-alphaIIb peptide fluorescence polarization; series mostly up to 57.7 µM
How it was run: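 Fluorescence polarization competition: GST-tagged CIB1 (1 uM final) preincubated with compound 15 min at room temperature, then FITC-labelled alphaIIb peptide (100 nM final) added. After 15 min at room temperature, polarization read at Ex 480/Em 540.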

Sequence of Calcium and integrin-binding protein 1 (Homo sapiens) (Q99828 whole entry, looked up): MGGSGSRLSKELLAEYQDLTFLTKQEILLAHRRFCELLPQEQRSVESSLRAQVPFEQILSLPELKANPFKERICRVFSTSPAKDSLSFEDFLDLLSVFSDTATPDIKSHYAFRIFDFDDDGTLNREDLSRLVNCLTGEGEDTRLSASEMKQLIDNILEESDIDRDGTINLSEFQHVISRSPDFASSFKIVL

Question: With `Cc1ccc(Sc2cncc3sc(C(N)=O)cc23)cc1` as the compound, how does the Potency read?
Answer: The Potency was “inactive”.

Question: Which Potency does the source give for `CCOC(=O)Nc1nc2ccccc2[nH]1` here?
Answer: The Potency was “inactive”.

Question: `C[C@]12CC[C@@H]3c4ccc(O[C@@H]5O[C@H](C(=O)O)[C@@H](O)[C@H](O)[C@H]5O)cc4CC[C@H]3[C@@H]1CCC2=O` was tested. Which Potency did it give?
Answer: Its Potency is “inactive”.

Question: For `O=C(O)[C@H]1CCCC[C@H]1C(=O)N1CCc2ccccc2[C@H]1CN1C(=O)c2ccccc2C1=O`, which Potency is on record?
Answer: Its Potency is “inactive”.

Question: How did the Potency turn out when `C[C@@H]1O[C@@H](O[C@H]2[C@H](OC(C#N)c3ccc(O)cc3)O[C@H](CO)[C@@H](O)[C@@H]2O)[C@H](O)[C@H](O)[C@H]1O` (some centres undefined) was run?
Answer: The Potency was “inactive”.

Question: With `CC(=O)OCC(=O)O[C@@H]1[C@H]2[C@@H](OC(=O)c3ccccc3)[C@@H](C)C[C@]2(O)[C@H](OC(C)=O)C2(C)[C@H]3CC(C)(C)C(=O)[C@@H]3CC1(OC(C)=O)[C@@H]2OC(C)=O` (some centres undefined) as the compound, how does the Potency read?
Answer: The Potency was “inactive”.

Question: `CCCC1=CC2=C(CO1)C(=O)C(C)(OC(=O)c1c(C)cc(OC)cc1O)C(O)C2` (centres undefined) was tested. Which Potency did it give?
Answer: The Potency was “inactive”.

Question: For `Nc1nonc1C(=Nc1ccc(F)c(Cl)c1)NO`, which Potency is on record?
Answer: The Potency was “inactive”.

Question: For `O=C(O)CCc1cccc(O[C@@H]2O[C@H](CO)[C@@H](O)[C@H](O)[C@H]2O)c1O`, which Potency is on record?
Answer: Its Potency is “inactive”.

Question: `CC(=O)N(O)CCCCCN1C(=O)CCC1=O` was tested. Which Potency did it give?
Answer: Its Potency is “inactive”.

Question: Which Potency does the source give for `COC(=O)C1=CO[C@@H](O[C@@H]2O[C@H](CO)[C@@H](O)[C@H](O)[C@H]2O)[C@@H]2[C@@H](C)[C@@H](O)C[C@H]12` here?
Answer: The Potency was “inactive”.

Question: Which Potency does the source give for `NCc1c[nH]c(=S)n1C1CCc2c(F)cc(F)cc2C1` (centres undefined) here?
Answer: The Potency was “inactive”.

Question: Which Potency does the source give for `CC1CCC2C(C)(C)C(O)CCC2(C)C12Cc1c(O)cc3c(c1O2)CN=C3N` (centres undefined) here?
Answer: Its Potency is “inactive”.

Question: How did the Potency turn out when `C/C(=C/CCC(CO)C1CCC2(C)C3CCC4C(C)(C)C(OC5OC(CO)C(O)C(O)C5O)CC(O)C45CC35CCC12C)COC1OC(CO)C(O)C(O)C1O` (centres undefined) was run?
Answer: Its Potency is “inactive”.

Question: For `CC(O)C(O)/C=C/C=C/C(=O)O[C@@H]1C=C2COC(=O)[C@]2(O)[C@@]2(C)CCCC(C)(C)C12` (some centres undefined), which Potency is on record?
Answer: The Potency was “inactive”.

Question: With `CC1=C2[C@@H]([C@H](C)CC[C@H]2/C=C(\C)C(=O)O)[C@H](O)C1` as the compound, how does the Potency read?
Answer: The Potency was “inactive”.

Question: For `CC[C@H]1OC(=O)[C@H](C)[C@@H](O[C@H]2C[C@@](C)(OC)[C@@H](O)[C@H](C)O2)[C@H](C)[C@@H](O[C@@H]2O[C@H](C)C[C@H](N(C)C)[C@H]2O)[C@@](C)(O)C[C@@H](C)[C@@H]2N[C@@H](COCCOC)OC([C@H]2C)[C@]1(C)O`, which Potency is on record?
Answer: The Potency was “inactive”.

Question: With `CNC(=O)[C@H]1O[C@@H](n2cnc3c(NCc4ccc(N)c(I)c4)ncnc32)[C@H](O)[C@@H]1O` as the compound, how does the Potency read?
Answer: Its Potency is “inactive”.

Question: How did the Potency turn out when `c1nc(NC2CCCCCC2)c2cc(CNC[C@H]3CCCO3)sc2n1` was run?
Answer: Its Potency is “inactive”.

Question: Which Potency does the source give for `CCNC(=O)[C@@H]1CCCN1C(=O)[C@H](CCCN=C(N)N)NC(=O)[C@H](CC(C)C)NC(=O)[C@@H](C)NC(=O)[C@H](Cc1ccc(O)cc1)NC(=O)[C@H](CO)NC(=O)[C@H](Cc1c[nH]c2ccccc12)NC(=O)[C@H](Cc1cnc[nH]1)NC(=O)[C@@H]1CCC(=O)N1` here?
Answer: The Potency was “inactive”.

Question: How did the Potency turn out when `COc1cc(N2CCC(N(C)C)CC2)ccc1Nc1ncc(Cl)c(Nc2ccccc2P(C)(C)=O)n1` was run?
Answer: Its Potency is “inactive”.

Question: For `COc1cc(C2Oc3c(OC)cc(/C=C/C(=O)OC[C@H]4O[C@@H](OC(C)(C)C(=O)O)[C@H](O)[C@@H](O)[C@@H]4O)cc3C2CO)ccc1O` (some centres undefined), which Potency is on record?
Answer: The Potency was “inactive”.

Question: With `C=C1C(O[C@@H]2O[C@H](CO)[C@@H](O)[C@H](O)[C@@H]2O)CC2C(C)(C)C(O)CCC2(C)C1CC/C(C)=C\CO` (some centres undefined) as the compound, how does the Potency read?
Answer: The Potency was “inactive”.

Question: `Cc1ccc2c(c1)C=Cc1cc(C)ccc1C2c1cn(Cc2ccc(C(=O)Nc3nn[nH]n3)o2)c(=O)[nH]c1=S` was tested. Which Potency did it give?
Answer: Its Potency is “inactive”.

Question: `COCC(=O)N1CCc2cc(-c3csc(NC(=O)c4cc(OC)cc(OC)c4)n3)ccc21` was tested. Which Potency did it give?
Answer: The Potency was “inactive”.

Question: Which Potency does the source give for `CC(C)c1ccc(CC(=O)N2CCC[C@@H](c3cccc(OC(C)(C)C(=O)O)c3)C2)cc1` here?
Answer: The Potency was “inactive”.

Question: For `c1ccc(Nc2nc3c(s2)CCCc2[nH]ncc2-3)nc1`, which Potency is on record?
Answer: Its Potency is “inactive”.

Question: How did the Potency turn out when `CC(=O)Oc1cc2c(s1)CCN([C@H](C(=O)C1CC1)c1ccccc1F)C2` was run?
Answer: Its Potency is “inactive”.

Question: For `Cn1ccnc1CCOC(c1cc2nccc(C(=O)O)c2[nH]1)c1ccccc1Cl` (centres undefined), which Potency is on record?
Answer: Its Potency is “inactive”.

Question: How did the Potency turn out when `COC(=O)C[C@@H]1C(C(=O)O)=CO[C@@H](O[C@@H]2O[C@H](CO)[C@@H](O)[C@H](O)[C@H]2O)/C1=C\COC(=O)/C=C\c1ccccc1` was run?
Answer: The Potency was “inactive”.

Question: Which Potency does the source give for `CC(=O)N[C@H](Cc1ccc(O)cc1)C(=O)N[C@H](CCCN=C(N)N)C(=O)N[C@H](Cc1ccccc1)C(N)=O` (Ac-[dY]-[dR]-[dF]-NH2) here?
Answer: The Potency was “inactive”.

Question: With `COCCN(C)Cc1ccc2nc3sc(C(=O)N(C)C4CCCCC4)cn3c2c1` as the compound, how does the Potency read?
Answer: The Potency was “inactive”.

Question: `CC(=O)O[C@H]1CC[C@@]2(CI)C(=CC[C@@H]3[C@@H]2CC[C@]2(C)[C@@H]([C@H](C)CCCC(C)C)CC[C@@H]32)C1` was tested. Which Potency did it give?
Answer: Its Potency is “inactive”.

Question: With `COC(=O)[C@@]1(O)C=CC[C@@H]2[C@@]3(C)C[C@@H](c4ccoc4)OC(=O)[C@H]3CC[C@]21C` as the compound, how does the Potency read?
Answer: Its Potency is “inactive”.

Question: How did the Potency turn out when `C/C=C/C=C/C=C/C(=O)O[C@@H]1[C@@H](OC)C2=C(C(=O)N(C(C)C(=O)O)C2)[C@@]2(C)CCCC(C)(C)[C@H]12` (some centres undefined) was run?
Answer: Its Potency is “inactive”.

Question: With `COc1ccc(C[C@H](N)C(=O)N[C@H]2[C@@H](O)[C@H](n3cnc4c(N(C)C)ncnc43)O[C@@H]2CO)cc1` as the compound, how does the Potency read?
Answer: Its Potency is “inactive”.

Question: `Cc1cn2c(N)c(Cl)cc(C(=O)NCC3CCN(CC(C)C)CC3)c2n1` was tested. Which Potency did it give?
Answer: Its Potency is “inactive”.

Question: For `CC1OC(O[C@H]2[C@@H](O)C[C@@]3(C)C([C@H](O)C[C@]4(C)C3CC=C3C5CC(C)(C)CC[C@]5(C(=O)OC5OC(CO)C(O)C(O)C5OC5OCC(OC6OCC(OC7OCC(O)C(O)C7O)C(O)C6O)C(OC6OCC(O)(CO)C6O)C5O)CC[C@]34C)[C@]2(C)CO)C(O)C(O)C1O` (some centres undefined), which activity change, negative = inhibition is on record?
Answer: Its activity change, negative = inhibition is -4.55% [at 12.4 µM].

Question: How did the Potency turn out when `CC1=CC(=O)C[C@H]2[C@@H]1CC[C@@H](C)[C@]21CO[C@H](c2ccoc2)C1=O` was run?
Answer: Its Potency is “inactive”.
